Data on 46 molecules can be found in PubChem BioAssay (NCATS).

Values without a mark were called inactive. Results filed as inconclusive are left out. Where a call stands in place of a potency, no number is given. Activity calls are given as the source filed them. Unless noted, the call rests on the fitted dose curve; in most records, active means well fitted curve in the direction sought with a large enough effect; inconclusive means small, poorly fitted or top-dose-only effect, or another doubt; inactive means no such curve, though single readings can be large; an effect the other way counts as inactive or inconclusive.

Experiment [1] addresses DNA dC->dU-editing enzyme APOBEC-3G (Homo sapiens) (UniProt Q9HC16). Briefly: qHTS for inhibitors of Vif-A3G interactions: Validation (AID 588379). The following applies: Vif-A3G protein interaction assay; series mostly up to 46.1 µM. In short, it runs like this: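 HeLa cells stably expressing Vif and A3G-eYFP, 700 cells/well, incubated overnight at 37 deg C, then exposed to compound overnight at 37 deg C. Inhibition of Vif-mediated degradation read as increased yellow fluorescence (Ex 488/Em 500-530) by laser-scanning cytometry.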

Experiment [2] has as its target Glucocorticoid receptor (Homo sapiens) (UniProt P04150). Briefly: qHTS assay for small molecule agonists of glucocorticoid receptor signaling (AID 588532; active means well fitted curve in the direction sought with a large enough effect in the signal ratio, with a control signal flat; the % refers to the signal ratio). The following applies: HeLa MMTV-bla, beta-lactamase ratio, agonist, 18 h; hits give high values; percent of dexamethasone control, DMSO zero. In short, it runs like this: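 Agonist-mode qHTS: GRE-driven beta-lactamase in HeLa cells exposed 18 h to titrated compounds (up to 92 uM), then CCF4 ratio read after 2 h at RT; Hill-fitted EC50, efficacy relative to 0.1 uM dexamethasone.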

Experiment [3] concerns the target ATP-dependent 6-phosphofructokinase (Trypanosoma brucei brucei) (UniProt O15648). Briefly: qHTS Assay to Find Inhibitors of T. brucei phosphofructokinase: hit validation (AID 492961).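 Further: luminescence reports ADP formed as PFK phosphorylates fructose-6-phosphate with ATP.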 The settings on record: T. brucei PFK, ADP-Glo luminescence; series mostly up to 51.4 µM. In short, it runs like this: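 ADP-Glo luminescence read-out of ADP formed by 1.25 nM PFK from 0.1 mM ATP and 0.5 mM F6P (TEA pH 8.0, 45 min, RT). Compounds titrated; activity normalized to no-enzyme and full-enzyme controls.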
On the technique in general: In qHTS, concentration-response curves come from the screen itself.

Experiment [4] addresses Ubiquitin carboxyl-terminal hydrolase 1 (Homo sapiens) (UniProt O94782). Briefly: Inhibitors of USP1/UAF1: Pilot qHTS (AID 504865). Further: nearly all actives have a fitted effect of over 35% in size. Further: potency means the concentration at half of the fitted maximal effect. The settings on record: purified USP1/UAF1, Ub-rhodamine cleavage fluorescence; series mostly up to 114 µM. In short, it runs like this: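 Deubiquitinase activity followed as kinetic rhodamine fluorescence release from 150 nM Ub-Rho. 1 nM USP1/UAF1 with compound, after 15 min room-temperature preincubation, in HEPES pH 7.8 buffer containing TCEP, EDTA, BSA and Tween-20.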

Sequence of ATP-dependent 6-phosphofructokinase (Trypanosoma brucei brucei) (O15648 whole entry, looked up): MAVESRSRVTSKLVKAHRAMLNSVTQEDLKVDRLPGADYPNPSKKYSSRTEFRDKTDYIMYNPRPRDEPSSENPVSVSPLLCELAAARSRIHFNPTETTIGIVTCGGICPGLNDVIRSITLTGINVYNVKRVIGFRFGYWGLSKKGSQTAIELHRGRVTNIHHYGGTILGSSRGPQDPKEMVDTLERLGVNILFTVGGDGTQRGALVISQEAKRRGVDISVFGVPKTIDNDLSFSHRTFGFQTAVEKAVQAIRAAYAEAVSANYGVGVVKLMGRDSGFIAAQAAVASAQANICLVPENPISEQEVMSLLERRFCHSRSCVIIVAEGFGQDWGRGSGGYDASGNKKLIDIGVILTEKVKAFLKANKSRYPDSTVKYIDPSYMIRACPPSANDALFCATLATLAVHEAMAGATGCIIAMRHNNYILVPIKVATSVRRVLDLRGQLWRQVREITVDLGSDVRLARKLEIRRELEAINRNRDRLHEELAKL
Sequence of Ubiquitin carboxyl-terminal hydrolase 1 (Homo sapiens) (O94782 whole entry, looked up): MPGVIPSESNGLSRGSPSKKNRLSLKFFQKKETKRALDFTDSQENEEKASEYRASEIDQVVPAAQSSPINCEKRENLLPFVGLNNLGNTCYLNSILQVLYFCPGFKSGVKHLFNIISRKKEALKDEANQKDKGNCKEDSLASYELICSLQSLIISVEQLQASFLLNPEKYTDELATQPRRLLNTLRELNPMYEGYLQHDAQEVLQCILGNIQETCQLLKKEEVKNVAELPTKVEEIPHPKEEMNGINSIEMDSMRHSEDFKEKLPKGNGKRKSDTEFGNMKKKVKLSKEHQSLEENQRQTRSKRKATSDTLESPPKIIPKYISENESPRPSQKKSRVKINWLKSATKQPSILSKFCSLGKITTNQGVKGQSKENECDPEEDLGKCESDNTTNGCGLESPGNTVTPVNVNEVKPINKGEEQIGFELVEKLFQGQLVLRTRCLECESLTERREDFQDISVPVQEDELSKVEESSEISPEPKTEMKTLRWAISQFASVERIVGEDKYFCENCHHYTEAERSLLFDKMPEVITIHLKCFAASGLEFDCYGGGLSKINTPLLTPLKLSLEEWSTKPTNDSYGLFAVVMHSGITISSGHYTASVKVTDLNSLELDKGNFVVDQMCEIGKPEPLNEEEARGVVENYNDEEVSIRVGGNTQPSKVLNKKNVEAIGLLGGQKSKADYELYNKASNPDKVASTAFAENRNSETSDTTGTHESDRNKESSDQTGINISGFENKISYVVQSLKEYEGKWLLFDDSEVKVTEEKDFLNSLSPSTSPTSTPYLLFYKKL
Sequence of Glucocorticoid receptor (Homo sapiens) (P04150 whole entry, looked up): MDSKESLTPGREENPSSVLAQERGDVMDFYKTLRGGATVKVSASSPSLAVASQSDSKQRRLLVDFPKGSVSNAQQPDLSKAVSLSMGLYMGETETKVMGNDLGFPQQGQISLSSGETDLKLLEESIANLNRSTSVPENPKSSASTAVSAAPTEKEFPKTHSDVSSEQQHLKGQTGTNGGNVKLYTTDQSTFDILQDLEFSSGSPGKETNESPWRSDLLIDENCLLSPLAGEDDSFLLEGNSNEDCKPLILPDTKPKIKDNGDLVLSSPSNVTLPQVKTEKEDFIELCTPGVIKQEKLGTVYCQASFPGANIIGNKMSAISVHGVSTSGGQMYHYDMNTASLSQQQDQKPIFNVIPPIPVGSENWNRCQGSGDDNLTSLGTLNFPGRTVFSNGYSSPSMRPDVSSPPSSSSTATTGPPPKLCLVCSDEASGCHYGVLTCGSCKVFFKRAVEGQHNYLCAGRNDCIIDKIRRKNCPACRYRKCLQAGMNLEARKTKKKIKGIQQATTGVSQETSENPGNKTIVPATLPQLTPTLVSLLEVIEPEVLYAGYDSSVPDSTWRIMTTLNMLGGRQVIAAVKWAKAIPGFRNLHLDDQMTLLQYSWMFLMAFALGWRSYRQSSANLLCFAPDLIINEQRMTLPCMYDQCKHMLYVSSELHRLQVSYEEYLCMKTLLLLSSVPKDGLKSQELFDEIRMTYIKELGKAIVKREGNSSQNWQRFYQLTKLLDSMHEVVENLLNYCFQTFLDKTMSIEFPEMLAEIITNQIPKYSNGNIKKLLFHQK
Sequence of DNA dC->dU-editing enzyme APOBEC-3G (Homo sapiens) (Q9HC16 whole entry, looked up): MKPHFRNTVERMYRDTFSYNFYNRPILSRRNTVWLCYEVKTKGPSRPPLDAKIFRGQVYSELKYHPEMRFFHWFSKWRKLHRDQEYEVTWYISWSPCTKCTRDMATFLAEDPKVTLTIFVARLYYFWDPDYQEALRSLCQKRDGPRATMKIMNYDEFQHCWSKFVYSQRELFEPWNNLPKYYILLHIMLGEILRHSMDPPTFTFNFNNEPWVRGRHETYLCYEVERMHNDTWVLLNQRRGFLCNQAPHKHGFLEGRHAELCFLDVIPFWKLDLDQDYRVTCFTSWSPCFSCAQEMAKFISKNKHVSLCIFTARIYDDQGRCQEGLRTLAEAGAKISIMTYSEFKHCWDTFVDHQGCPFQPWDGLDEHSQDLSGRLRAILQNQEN

Consider `COc1cc(-c2ccc(=O)[nH]n2)ccc1OC(F)F`, for which the result in experiment [1] was inactive.
On to `C[C@]12CC[C@@H]3c4ccc(O)cc4CC[C@H]3[C@@H]1CC[C@@H]2O`, for which the activation in experiment [2] is -6.54%.
Take `CCCOC(C(=O)OC1CCN(C)CC1)(c1ccccc1)c1ccccc1`: in experiment [3], the result was inactive. In addition, the Potency entry in experiment [4] was “inactive”.
Consider `Cc1ccc(O)c2ncccc12`, for which, in experiment [3], the call was inactive. Further, the Potency entry in experiment [4] was “inactive”.
As to `COc1ccc(/C=C/C(=O)c2ccc(OC)cc2OC)cc1`, the molecule was called inactive in experiment [3]. The Potency entry in experiment [4] is “inactive”.
Turning to `CC(=O)Oc1ccc(C(=C2CCCCC2)c2ccc(OC(C)=O)cc2)cc1`, the call in experiment [3] was inactive. Besides, the Potency entry in experiment [4] is “inactive”.
`CCN(CC)CCOC(=O)C(c1ccccc1)C1CCCCC1` (stereo not given): in experiment [3], the outcome was inactive. The Potency entry in experiment [4] is “inactive”.
Take `Cc1c(C(N)=O)cc([N+](=O)[O-])cc1[N+](=O)[O-]`: in experiment [3], the call was inactive. For the same molecule, in experiment [4], the Potency entry is “inactive”.
In the case of `COC(=O)[C@@H]1CC2=CC(=O)CC[C@]2(C)[C@@]23O[C@@H]2C[C@@]2(C)[C@@H](CC[C@@]24CCC(=O)O4)[C@H]13`, the molecule was called inactive in experiment [3]. Also, the Potency entry in experiment [4] was “inactive”.
For the molecule `COc1ccc(C2C(=O)c3ccccc3C2=O)cc1`, the result in experiment [3] was inactive. Moreover, the Potency entry in experiment [4] is “inactive”.
Regarding `CCCCc1nc(Cl)c(CO)n1Cc1ccc(-c2ccccc2-c2nn[nH]n2)cc1`, the call in experiment [3] was inactive. In experiment [4], the Potency result was “inactive”.
With `Cc1ccc(C(=O)C(C)CN2CCCCC2)cc1` (stereo not given), in experiment [3], the outcome was inactive. Further, the Potency entry in experiment [4] is “inactive”.
Consider `COc1cc(OC)cc(OC)c1`, for which, in experiment [3], the result was inactive. In addition, in experiment [4], the Potency entry was “inactive”.
In the case of `CC(=O)c1ccc2c(c1)N(CCCN1CCC(CCO)CC1)c1ccccc1S2`, in experiment [3], the call was inactive. In experiment [4], the Potency result is “inactive”.
`CC(C)(C(=O)c1cccnc1)c1cccnc1`: in experiment [3], the outcome was inactive. For the same molecule, the Potency entry in experiment [4] is “inactive”.
On to `Nc1ccc(C(=O)Nc2ccccc2N)cc1`, for which the result in experiment [3] was inactive. The Potency entry in experiment [4] is “inactive”.
Regarding `O=C1[C@H]2CCCC[C@H]2C(=O)N1CCCCN1CCN(c2nsc3ccccc23)CC1`, the molecule was called inactive in experiment [3]. Further, in experiment [4], the Potency result is “inactive”.
As for `CC(C)N=C(N)/N=C(\N)Nc1ccc(Cl)cc1`, in experiment [3], the result was inactive. Besides, the Potency result in experiment [4] was “inactive”.
Regarding `NCCC(O)(P(=O)(O)O)P(=O)(O)O`, the molecule was called inactive in experiment [3]. In addition, in experiment [4], the Potency result is “inactive”.
`CCOc1ccc(NC(=O)CC(C)O)cc1` (stereo not given): the outcome in experiment [3] was inactive. Further, in experiment [4], the Potency result was “inactive”.
As for `CCOc1ccc2nc3cc(N)ccc3c(N)c2c1`, in experiment [3], the molecule was called inactive. In addition, the Potency in experiment [4] is 50.1 µM (active).
The corresponding values for `Cc1c(F)c(N2CCNC(C)C2)cc2c1c(=O)c(C(=O)O)cn2C1CC1` (stereo not given) are “inactive” and “inactive”.
For `CCCCCCCCCCOCC(O)CN` (stereo not given), in that order: “inactive” and “inactive”.
Regarding `Cc1cc(O)c(C(C)C)cc1Cl`, the result in experiment [3] was inactive. In experiment [4], the Potency entry was “inactive”.
On to `CN1C(CCl)Nc2cc(Cl)c(S(N)(=O)=O)cc2S1(=O)=O` (stereo not given), for which the result in experiment [3] was inactive. In experiment [4], the Potency entry was “inactive”.
For `COc1ccc(CN2CCN(C(c3ccc(F)cc3)c3ccc(F)cc3)CC2)c(OC)c1OC`, in experiment [3], the call was inactive. For the same molecule, the Potency result in experiment [4] is “inactive”.
As for `CC(=O)N/N=C/c1ccc([N+](=O)[O-])o1`, the result in experiment [3] was inactive. Besides, the Potency result in experiment [4] was “inactive”.
Turning to `CCCCOc1cc(C(=O)NCCN(CC)CC)c2ccccc2n1`, in experiment [3], the result was inactive. The Potency entry in experiment [4] was “inactive”.
For `CN(C)CCCOc1nn(Cc2ccccc2)c2ccccc12`, the result in experiment [3] was inactive. Besides, the Potency entry in experiment [4] is “inactive”.
Take `CCC(=O)c1c(O)cc(O)cc1O`: the call in experiment [3] was inactive. Besides, the Potency entry in experiment [4] was “inactive”.
On to `CCCCC1=NC2(CCCC2)C(=O)N1Cc1ccc(-c2ccccc2-c2nn[nH]n2)cc1`, for which the result in experiment [3] was inactive. The Potency result in experiment [4] was “inactive”.
Consider `Cc1ccnc(NS(=O)(=O)c2ccc(N)cc2)n1`, for which, in experiment [3], the outcome was inactive. In experiment [4], the Potency result was “inactive”.
Consider `Cc1c(C(C)C)c(=O)n(-c2ccccc2)n1C`, for which the molecule was called inactive in experiment [3]. The Potency entry in experiment [4] was “inactive”.
Consider `O=c1c(-c2ccccc2)c1-c1ccccc1`, for which the molecule was called inactive in experiment [3]. Also, the Potency entry in experiment [4] is “inactive”.
In the case of `CCOC(=O)c1cccc(N)c1`, the result in experiment [3] was inactive. The Potency result in experiment [4] is “inactive”.
As to `C[C@H]1[C@H](NC(=O)/C(=N/OC(C)(C)C(=O)O)c2csc(N)n2)C(=O)N1S(=O)(=O)O` (stereo in doubt), the molecule was called inactive in experiment [3]. In addition, the Potency result in experiment [4] is “inactive”.
For `O=C(COc1ccc(Cl)cc1)N1CCN(Cc2ccc3c(c2)OCO3)CC1`, in experiment [3], the outcome was inactive. Also, in experiment [4], the Potency entry was “inactive”.
Turning to `COc1cc(C(=S)N2CCOCC2)cc(OC)c1OC`, the outcome in experiment [3] was inactive. Besides, the Potency entry in experiment [4] is “inactive”.
As for `Oc1ccc(Cl)c2cccnc12`, the molecule was classed as inactive in experiment [3]. For the same molecule, the Potency result in experiment [4] is “inactive”.
Regarding `CN(C(=O)CN(CCO)CC(=O)N(C)C(C)(C)Cc1ccccc1)C(C)(C)Cc1ccccc1`, the result in experiment [3] was inactive. In experiment [4], the Potency result was “inactive”.
Turning to `CC(=O)OCC(=O)[C@@]1(OC(C)=O)[C@@H](C)C[C@H]2[C@@H]3C[C@H](F)C4=CC(=O)C=C[C@]4(C)[C@@]3(F)[C@@H](O)C[C@@]21C`, the outcome in experiment [3] was inactive. Moreover, the Potency entry in experiment [4] was “inactive”.
For the molecule `Cc1c(C)n(CCN(C)C)c2ccc(C(=O)OCCN(C)C)cc12`, the call in experiment [3] was inactive. Moreover, the Potency result in experiment [4] is “inactive”.
For `CN1CCC[C@@H]1c1cccnc1`, the call in experiment [3] was inactive. The Potency result in experiment [4] was “inactive”.
With `NC(=O)C(=O)N/N=C/c1ccc([N+](=O)[O-])o1`, the result in experiment [3] was inactive. For the same molecule, the Potency entry in experiment [4] was “inactive”.
As for `Cc1cccn2c(=O)c(-c3nnn[nH]3)cnc12`, in experiment [3], the outcome was inactive. Besides, the Potency result in experiment [4] is “inactive”.
Regarding `CC(C)=CCC1C(=O)N(c2ccccc2)N(c2ccccc2)C1=O`, the molecule was classed as inactive in experiment [3]. For the same molecule, the Potency entry in experiment [4] was “inactive”.
